miR-122 inh = miR-122 sensor activation; Huh7 psiCHECK-miR122 Renilla luciferase sensor, 48 h; activation, % at 12.5 µM; actives 0.14% (n = 340,000); AID 623901;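 active = mean activation of 30% or more, with every replicate also reaching 30%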;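 also: 0% = median of neutral control wells and 100% = median of positive control wells; higher luciferase signal means stronger suppression of miR-122 activity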
Numbers without * were called inactive. The entries come from a sample that favours hits as a whole.

SMILES	miR-122 inh
C[C@H](CO)N1C[C@H](C)[C@@H](CN(C)Cc2ccccc2)Oc2ncc(-c3cccc(C#N)c3)cc2C1=O	10.8
COc1ccc(C(=O)Nc2ccc3c(c2)OC[C@@H](C)N(C)C[C@@H](C)[C@@H](OC)CN(C)C3=O)cc1	-1.2
CNC[C@@H]1Oc2cc(C#C[C@H](C)O)ccc2S(=O)(=O)N([C@H](C)CO)C[C@H]1C	1.4
N#C/C(=C\c1ccc(N2CCOCC2)o1)C(=O)NCC1CCCO1 (stereo not drawn)	36.1*
COCC(=O)N(C)C[C@H]1Oc2cc(-c3cccc(F)c3)ccc2S(=O)(=O)N([C@@H](C)CO)C[C@@H]1C	-6.1
C[C@H](CO)N1C[C@H](C)[C@H](CN(C)CC2CCOCC2)Oc2ncc(C#Cc3ccccn3)cc2C1=O	5.4
C[C@@H]1CN([C@@H](C)CO)C(=O)c2cc(C3=CCCCC3)cnc2O[C@@H]1CN(C)C(=O)c1ccc(F)cc1	3.6
CO[C@@H]1CN(C)C(=O)c2ccc(NC(=O)NC(C)C)cc2OC[C@H](C)NC[C@H]1C	-4.4
CCN(CC)CCNC(=O)c1ccc(NC(=O)c2cn(-c3ccc(F)cc3)nc2-c2cccc(OC)c2)cc1	67.9*
C=CCc1c(OC)ccc2ccc(=O)oc12	31.5*
C[C@@H]1CN([C@@H](C)CO)C(=O)c2cc(-c3ccc(F)cc3)cnc2O[C@@H]1CN(C)C(=O)c1cccnc1	3.3
COCC(=O)N(C)C[C@H]1Oc2cc(-c3ccccc3F)ccc2S(=O)(=O)N([C@@H](C)CO)C[C@H]1C	55.2*
CN1C(=O)c2cc(NC(=O)c3cccc(F)c3)ccc2OC[C@H]2O[C@H](CC(=O)NC3CCC3)CC[C@H]21	70.0*
Cc1noc(C)c1NC(=O)N(C)C[C@@H]1Oc2ncc(C#Cc3cccc(F)c3)cc2C(=O)N([C@H](C)CO)C[C@@H]1C	10.9
C/C=C/c1ccc2c(c1)O[C@@H](CN(C)C(=O)c1ccc3c(c1)OCO3)[C@@H](C)CN([C@@H](C)CO)S2(=O)=O	-0.9
COc1ccc(S(=O)(=O)N(C)C[C@H]2Oc3cc(C#CC4CC4)ccc3S(=O)(=O)N([C@H](C)CO)C[C@H]2C)cc1	-134.5
COc1ccc(NC(=O)Nc2cccc3c2O[C@H](CN(C)Cc2ccc4c(c2)OCO4)[C@@H](C)CN([C@@H](C)CO)C3=O)cc1	-95.7
Cc1ccc(-c2cnc3c(c2)C(=O)N([C@H](C)CO)C[C@@H](C)[C@@H](CN(C)Cc2ccccc2F)O3)cc1	-2.5
C[C@@H](O)C#Cc1ccc2c(c1)O[C@H](CN(C)C(=O)Cc1ccccn1)[C@@H](C)CN([C@@H](C)CO)S2(=O)=O	-3.7
Cc1ccc(S(=O)(=O)N(C)C[C@H]2Oc3ncc(C#CCC(C)C)cc3C(=O)N([C@@H](C)CO)C[C@H]2C)cc1	-4.9
C[C@H]1CN([C@@H](C)CO)S(=O)(=O)c2ccc(C#Cc3cccnc3)cc2O[C@@H]1CN(C)CC1CCOCC1	-2.7
CCCC(=O)Nc1ccc2c(c1)OC[C@@H](C)N(C)C[C@@H](C)[C@@H](OC)CN(C)C2=O	0.0
Nc1ccc(Oc2ccc(Br)cc2)cc1	35.3*
C[C@H](CO)N1C[C@H](C)[C@H](CN(C)C(=O)Nc2ccccc2F)Oc2ncc(-c3cccc(F)c3)cc2C1=O	0.3
CC(C)C#Cc1cnc2c(c1)C(=O)N([C@H](C)CO)C[C@@H](C)[C@H](CN(C)C(=O)c1ccccc1)O2	0.9
SMILES	miR-122 inh
COc1ccc(NS(=O)(=O)c2ccc(OC)c3ccccc23)cn1	-356.4
C[C@@H]1CN([C@H](C)CO)S(=O)(=O)c2ccc(C#Cc3ccccc3)cc2O[C@H]1CN(C)S(=O)(=O)c1ccccc1F	-2.7
Cc1noc(C)c1S(=O)(=O)N(C)C[C@@H]1Oc2c(NC(=O)C3CCCCC3)cccc2C(=O)N([C@H](C)CO)C[C@@H]1C	-197.5
CO[C@H]1CN(C)C(=O)c2ccc(NC(=O)Nc3cccc(F)c3)cc2OC[C@H](C)N(C)C[C@H]1C	-11.4
C/C=C/c1ccc2c(c1)O[C@@H](CN(C)C(=O)CC1CC1)[C@H](C)CN([C@H](C)CO)S2(=O)=O	3.9
CO[C@H]1CN(C)C(=O)c2cc(NS(=O)(=O)c3ccccc3)ccc2OC[C@@H](C)N(C)C[C@H]1C	-0.7
CC(=O)N(C)C[C@@H]1Oc2cc(C#CC3(O)CCCC3)ccc2S(=O)(=O)N([C@H](C)CO)C[C@H]1C	3.0
Cc1ccc(-c2cnc3c(c2)C(=O)N([C@@H](C)CO)C[C@@H](C)[C@@H](CN(C)C(=O)c2ccncc2)O3)cc1	7.4
CO[C@@H]1CN(C)C(=O)c2ccc(NS(=O)(=O)c3ccc(C)cc3)cc2OC[C@H](C)N(C)C[C@H]1C	-0.1
Cc1ccccc1NC(=O)Nc1ccc2c(c1)C(=O)N(C)[C@H]1CC[C@H](CC(=O)NCC3CC3)O[C@H]1CO2	-227.8
COc1ccc(-c2ccc3c(c2)O[C@@H](CN(C)C(=O)c2ccccc2F)[C@H](C)CN([C@H](C)CO)S3(=O)=O)cc1	-11.2
CCC(=O)Nc1ccc2c(c1)OC[C@H](C)N(C(=O)c1ccccc1F)C[C@H](C)[C@H](OC)CN(C)C2=O	-0.7
COCC#Cc1ccc2c(c1)O[C@H](CN(C)C(=O)COC)[C@H](C)CN([C@@H](C)CO)S2(=O)=O	13.4
